Hits are enriched below; roughly 17% of the tested compounds scored in any of these assays.
HepG2 viability: kills HepG2 cells in TGF-b inhibitor counter-screen; HepG2 CAGA-GFP viability, ATP luminescence, 18 h; 410,000 compounds, 0.76% hits; Potency, µM (highest dose often 46.1 µM), for the others: at the highest dose activity change, negative = cytotoxicity, usual class: cytotoxic; AID 588856
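CellTiter-Glo luminescence gave cytotoxicity after 18 hours at 37 degrees C. The cells were HepG2 CAGA-GFP in 1% FBS DMEM, stimulated with 500 pg/mL TGF-beta after compound addition. %Activity was normalised to no-cell wells (complete cell-killing) and DMSO (no toxicity), and curves were fitted and classified.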
S2 tox: reduces viability in counter-screen for ATXN expression inhibitors; 400,000 compounds, 0.49% hits; Potency, µM (titrated, usually from 56.7 µM), hits mostly cytotoxic; S2 cells (HEK-293 line with an ATXN2-luciferase reporter) viability, CellTiter-Fluor protease fluorescence, 24 h; also: nearly all actives have a fitted effect of over 40% in size
ATXN2 expr inh: reduces ATXN2 reporter expression in HEK-293 cells; HEK-293 ATXN2-luciferase reporter, luminescence, 24 h; 360,000 compounds, 0.72% hits; Potency, µM (doses to about 57 µM), for inactives: at the top dose activity change, negative = inhibition, usual class: inhibitors; also: % is scaled to controls: 0 for no effect and ±100 for the full control effect; nearly all actives have a fitted effect of over 55% in size
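ATXN2-luciferase reporter cells (luciferase flanked by upstream and downstream ATXN2 gene portions) were treated 24 h at 37 °C with compounds at up to 57 uM. SteadyGlo luminescence gave expression; GF-AFC fluorescence gave viability.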
TGFb inhibitor: blocks TGF-b signaling; HepG2 CAGA-GFP TGF-b/SMAD3 reporter, GFP fluorescence, 18 h; TGF-beta stimulated, 500 pg/mL final; Potency, µM (highest dose often 46.1 µM), without a hit: top-dose activity, negative = inhibition, usual class: inhibitors; 410,000 compounds, 1.2% hits; also: % is scaled to controls: 0 for no effect and ±100 for the full control effect; nearly all actives have a fitted effect of over 65% in size
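Inhibition was scored as loss of TGF-beta-induced (500 pg/mL final, 18 hours, 37 degrees C) GFP in HEPG2 cells carrying a CAGA-GFP reporter, in DMEM with 1% FBS. Well GFP was summed per cell; Activity was normalised to unstimulated and stimulated DMSO wells, then concentration-response fitting.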
TDP1 cell noCPT: qHTS for Inhibitors of human tyrosyl-DNA phosphodiesterase 1 (TDP1): qHTS in cells in absence of CPT; DT40 Tdp1-/- hTDP1 cells, no CPT, ATP luminescence, 48 h; Potency, µM (series often up to 46.2 µM), without a hit: top-dose activity change, negative = growth inhibition, usual class: inhibitors; 420,000 compounds, 15% hits; also: % is scaled to controls: 0 for no effect and ±100 for the full control effect; nearly all actives have a fitted effect of over 55% in size
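A cellular qHTS used chicken DT40 cells lacking endogenous Tdp1 but carrying stably transfected human TDP1. Compounds were applied without camptothecin, and cell growth kinetics were judged by ATP-dependent luminescence after ≥48 hr.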
TDP1 cell CPT: growth inhibition of DT40 Tdp1-/-;hTDP1 cells with camptothecin (screen for TDP1 inhibitors) | 420,000 compounds, 12% hits | Potency, µM (top dose mostly 46.2 µM), without a hit: top-dose activity change, negative = growth inhibition, actives largely listed as inhibitors | chicken DT40 Tdp1-/-;hTDP1 cells + 20 nM CPT, ATP luminescence, 48 h | AID 686979; also: % is scaled to controls: 0 for no effect and ±100 for the full control effect; nearly all actives have a fitted effect of over 55% in size
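Cell growth measured by CellTiter-Glo luminescence after a minimum 48 h, 37 C compound exposure with 20 nM CPT in Tdp1-knockout DT40 cells stably expressing hTDP1, seeded 400/well; qHTS titration format.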
An asterisk follows results filed as active; i = inactive; ? = inconclusive; / = no result given. Calls follow the shape of the dose curve; as a rule, active = well fitted curve in the direction sought with a large enough effect; inconclusive = small, poorly fitted or top-dose-only effect, or another doubt; inactive = no such curve, though single readings can be large; an effect the other way counts as inactive or inconclusive. Potency is read from the fitted curve at half-maximal effect.

SMILES	HepG2 viability	S2 tox	ATXN2 expr inh	TGFb inhibitor	TDP1 cell noCPT	TDP1 cell CPT
C=CCn1c(=O)[nH]c2cc(C(=O)N3CC=C(c4ccccc4)CC3)ccc2c1=O	-49%	i	-23%	-18%	26µM*	?
COc1ccc(C(O)(CCN2CCOCC2)c2ccccc2)cc1 (centres undefined)	-3%	?	17%	11%	-13%	3%
O=c1c2c(nc3c(-c4cccc5ccccc45)c[nH]n13)CCC2	-50%	i	-16%	-6%	?	25µM*
O=C(NC1CCN(Cc2ccccc2)CC1)c1ccccc1NS(=O)(=O)c1ccc(F)c(F)c1	-21%	i	-9%	-19%	?	-30%
Cc1ccc(C2C(C#N)=C(N)Oc3cc4c(cc32)OCO4)cc1 (centres undefined)	-2%	i	1%	-12%	?	26µM*
CCCCNC(=O)c1c(N)[nH]c(C(=O)c2ccccc2)c1-c1ccc(Cl)cc1	/	i	10%	/	-15%	2%
CC1=CC(=C(c2ccc(N)cc2)c2ccc(N)cc2)C=CC1=N	-64%	/	/	?	3µM*	2.7µM*
CC(C)(C)NCCC(O)c1cc(C(F)(F)F)nc2c(C(F)(F)F)cccc12 (centres undefined)	-104%	i	-38%	?	16µM*	21µM*
CC(=O)O[C@]1(C(C)=O)CC[C@H]2[C@@H]3C=C(C)C4=CC(=O)CC[C@@H]4[C@H]3CC[C@@]21C	-23%	i	-10%	12%	4.6µM*	?
CC(=O)CC(=O)Nc1ccn(-c2ccccc2)n1	-13%	i	-5%	-2%	-4%	-17%
COc1ccc(-c2noc(CCC(=O)NCCc3ccccc3)n2)cc1	0%	i	2%	-17%	?	-18%
CCN(c1ccc(OC)cc1)S(=O)(=O)N1CCCC(C(=O)NCc2ccc(OC(C)C)cc2)C1 (centres undefined)	-1%	i	/	-20%	15µM*	21µM*
O=C1c2oc3ccc(Cl)cc3c(=O)c2C(c2ccccn2)N1CCCN1CCOCC1 (centres undefined)	-19%	/	-33%	-12%	29µM*	23µM*
COc1ccc(C(=O)OCc2c(-c3ccccc3)ncc3ccccc23)cc1	0%	?	0%	0%	?	16µM*
COc1ccc(-c2cc(C(C)=O)c(C)n2CCC(=O)NC2CCCCC2)cc1	-10%	/	/	-24%	?	23µM*
CCN(CC)CCn1c(=N)n(CC(=O)c2ccc(C)cc2)c2ccccc21	-36%	i	-13%	-22%	13µM*	16µM*
CC1=NNC(=O)C1CC(=O)N/N=C/C(Br)=C/c1ccccc1 (centres undefined)	-33%	?	/	?	21µM*	21µM*
CCCCN(C)c1nc2c(S(=O)(=O)c3ccc(CC)cc3)nnn2c2ccc(Cl)cc12	-1%	i	7%	9%	10µM*	12µM*
Cn1c(N)c(C(=O)COC(=O)Cc2cccc(C(F)(F)F)c2)c(=O)n(C)c1=O	-11%	i	/	1%	?	-27%
CN1/C(=C/C(=O)c2nc(S(C)(=O)=O)ncc2Cl)C(C)(C)c2ccccc21	-122%	/	?	?	0.46µM*	0.58µM*
CCCN1C(=O)C(=O)c2cc(C)ccc21	7%	?	0%	4%	3.3µM*	2.1µM*
O=C1CN(C(=O)c2cc3ccccc3oc2=O)C(c2ccc(F)cc2)c2cc(Br)ccc2N1 (centres undefined)	-5%	i	1%	-9%	?	13µM*
CCCCCCn1c(CNC(=O)c2ccccc2)nc2ccccc21	-25%	i	-7%	?	?	?
COc1ccccc1-c1cc(C(F)(F)F)nc(S(=O)(=O)CCCC(=O)Nc2cc(Br)ccc2O)n1	-28%	i	53%	-27%	-19%	-16%
O=C(Nc1ccc(Nc2ccccc2)cc1)c1c(F)c(F)c(F)c(F)c1F	-14%	i	-23%	21%	6.5µM*	6.5µM*
SMILES	HepG2 viability	S2 tox	ATXN2 expr inh	TGFb inhibitor	TDP1 cell noCPT	TDP1 cell CPT
COc1cccc(CN2CCN(C(=O)c3ccco3)CC2)c1OC	0%	i	2%	-20%	-26%	-2%
Cc1cccc2c1-c1sc(C(=O)Nc3ccccc3N3CCN(C)CC3)cc1CO2	16µM*	?	28µM*	?	18µM*	18µM*
Cc1oc2c(CN3CCCC3)c(O)ccc2c(=O)c1-c1ccccc1	1%	i	9%	-5%	-8%	-21%
CCN(c1cccc(C)c1)S(=O)(=O)c1ccc2c(c1)N(C(C)=O)CCS2	-9%	i	-24%	1%	-19%	?
COc1ccc(CCN2CN(S(=O)(=O)c3ccc(C)cc3)c3nc4ccccc4nc32)cc1OC	0%	?	-5%	-2%	?	23µM*
CCC1CCc2c(sc3ncnc(N4CCOCC4)c23)C1 (centres undefined)	-34%	i	2%	-12%	18µM*	?
O=C(NCc1cccs1)c1ccc(CSc2nc3cccnc3n2Cc2ccc(F)cc2)cc1	-36%	?	-32%	?	?	?
CCCn1c(Nc2cccc(OC)c2)nc2ccccc21	1%	i	/	-7%	?	?
CC1(C)OC(=O)C(=Cc2ccc(-c3ccc(Cl)c(C(=O)O)c3)o2)C(=O)O1	14%	i	/	4%	15%	0%
COc1cc(C2c3cc4c(cc3OC(N3CCOCC3)C2C)OCO4)cc(OC)c1OC(C)=O (centres undefined)	-1%	i	-5%	-11%	26µM*	?
Cc1ccc(Cn2c(SCCN3CCCCC3)nc3c2c(=O)n(C)c(=O)n3C)cc1	-11%	i	-4%	15%	15µM*	?
Cc1ccc(-n2nnnc2SCC(=O)c2cc(C)n(-c3cc(C)on3)c2C)c(C)c1	-24%	i	-18%	-4%	23µM*	23µM*
Cc1ccc(NC(=O)c2oc3ccc(S(=O)(=O)N(C)C4CCCCC4)cc3c2C)cc1Cl	4%	/	/	-9%	?	?

Bioassay records: PubChem, National Center for Advancing Translational Sciences (NCATS)
